From PubChem BioAssay AID463173 (ICCB-Longwood Screening Facility, Harvard Medical School, 2010)
Screen size: about 52,000 compounds; about 1,700 (3.3%) were called active. Many of the other results were omitted from the sample, so actives are more common in it than they were. Values without a mark were called inactive. Cut-off read from the data, not from the text of the source: active = survival mostly below about 52% (no sharp cut-off); inactive = mostly above about 56%.

system: Wild type; test: S. aureus survival, RN4220 and DeltatarO strains – OD600, teichoic acid synthesis inhibitors, primary screen (AID 463173); details: S. aureus RN4220 wild type/DeltatarO growth, OD600, 18 h, active compounds read low, screened at 18.75 µg/mL (by protocol)

Structure (SMILES)	survival
COCCNC(=O)c1ccc(-c2nc(CN3CCc4ccccc43)c(C)o2)cc1	75%
CCc1ccc(Cn2c(CNS(=O)(=O)c3ccc([N+](=O)[O-])cc3)nc3cccnc32)cc1	0% (active)
COc1ccc(N(Cc2cccs2)C(=O)c2ccc(OCC(C)C)cc2)cc1	113%
Cc1ccc(C2c3c(-c4ccccc4O)n[nH]c3C(=O)N2CCc2ccccc2)cc1 (stereo unspecified)	58%
COc1ccc(CNC(=O)CCCn2ccc3cc(S(=O)(=O)N4CCCC4)ccc32)cc1	75%
COc1ccc(C(=O)c2sc(Nc3cc(Cl)ccc3C)nc2N)cc1OC	129%
CCc1nn(CC(=O)NCc2cccc(OC)c2)c(=O)c2cc3cc(F)ccc3n12	69%
O=C(CCCCn1c(=O)c2ccccc2n(Cc2cccc(Cl)c2)c1=O)NCc1ccc2c(c1)OCO2	98%
CC(C)c1ccc2oc(-c3ccc(Cl)c(NC(=O)c4cccs4)c3)nc2c1	2% (active)
CN(Cc1ccccc1)S(=O)(=O)c1nnc(NC(=O)c2ccccc2)s1	35%
COC(=O)C1CCN(C(c2ccccc2Cl)c2sc3nc(-c4ccco4)nn3c2O)CC1 (stereo unspecified)	80%
O=C(Cn1cc(S(=O)(=O)Cc2ccccc2Cl)c2ccccc21)NCCc1ccccc1	65%
CC(=O)c1cccc(NC(=O)C2CCN(S(=O)(=O)c3ccc4c(c3)oc(=O)n4C)CC2)c1	90%
CNC(=O)C1CCC(Cn2c(=O)c3sccc3n(CC(=O)N3CCCC3)c2=O)CC1 (stereo unspecified)	77%
CC1CCN(S(=O)(=O)c2ccc3c(c2)N(CC(=O)N2CCN(c4ccccc4)CC2)C(=O)CO3)CC1	87%
CCc1nn2c(-c3ccco3)ccnc2c1-c1ccc(F)cc1	71%
Cc1cccc(CNC(=O)Cn2ccc3cc(S(=O)(=O)N4CCCC4)ccc32)c1	69%
O=C(Nc1ccc(Cl)c(Cl)c1)N1CCC(c2ccccc2)C1 (stereo unspecified)	71%
CCCCCn1c(=O)[nH]c2cc(C(=O)Nc3ccc(OC)c(OC)c3)ccc2c1=O	74%
Cc1ccc(-c2noc(CN(C(=O)COc3cc(C)cc(C)c3C)C(C)C)n2)cc1	1% (active)
COc1ccc(C2C(=O)N(C3CCCCCC3)CC(=O)N2Cc2ccc(C)cc2)cc1 (stereo unspecified)	75%
O=C(NCc1ccc(F)cc1)c1cc(-c2ccc(Cl)cc2)n[nH]1	94%
O=C(NC1CC(=O)N(c2ccccc2)C1)c1ccc(S(=O)(=O)N2CCCCC2)cc1 (stereo unspecified)	-1% (active)

Structure (SMILES)	survival
Cc1ccc2nc(Cl)c3cc(C(=O)N(C)C4CCCCC4)sc3c2c1	35%
CC1CCc2nc3ncn(Cc4ccc(Cl)cc4)c(=O)c3cc2C1 (stereo unspecified)	80%
CCc1ccc(NC(=O)CN2C(=O)C3(SCC(=O)N3c3ccc(F)c(F)c3)c3ccccc32)cc1 (stereo unspecified)	125%
CCOc1ccccc1-c1nc(=S)[nH][nH]1	110%
Cc1ccc(-c2onc(C)c2C)cc1S(=O)(=O)NCc1ccco1	112%
COc1ccc(-c2nc(-c3ccccc3)c(-c3ccc(O)cc3)[nH]2)cc1	3% (active)
Cc1ccc(-n2ncc3c(Nc4ccc5c(c4)OCCO5)ncnc32)cc1C	100%
CCOC(=O)CSc1nnc(-c2ccc(OC)cc2)o1	72%
Cc1nc2nc(NCc3ccc(Cl)cc3)[nH]n2c(=O)c1Cc1ccccc1	61%
Cc1ccc(OCC(=O)Nc2nnc(SCc3cc(=O)n4cc(C)ccc4n3)s2)cc1	1% (active)
COc1ccc(CNC(=O)c2cc3sccc3n2C)cc1	67%
CC(C)N(C(=O)c1cc2c(Cl)nc3ccccc3c2s1)C1CCCCC1	-1% (active)
CCc1c(C)nc2nc(-c3ccccc3)nn2c1NCc1ccc(C)cc1	-1% (active)
CCCCCNC(=O)C(=O)NCC(c1ccc2c(c1)OCO2)N1CCOCC1 (stereo unspecified)	68%
Cc1ccccc1C(=O)Nc1sc2c(c1C(=O)NCc1ccco1)CCC(C(C)(C)C)C2 (stereo unspecified)	88%
COc1cccc(CNC(=O)C2CCN(c3ncccn3)CC2)c1	102%
CC(C)c1ccc(C2c3c(-c4ccccc4O)n[nH]c3C(=O)N2Cc2ccncc2)cc1 (stereo unspecified)	106%
COc1ccc(C2=C(C)C(N3CCC(C(=O)NCc4ccco4)CC3)=NS2(=O)=O)cc1	56%
Cc1cc(C)c(S(=O)(=O)Nc2ccc3oc4c(c3c2)CCCC4)cc1C	72%
O=C1N/C(=N\S(=O)(=O)Cc2ccccc2)S/C1=C\c1ccco1	106%
CCOC(=O)c1cc(-c2ccc(OC)c(S(=O)(=O)NCc3ccccc3Cl)c2)on1	79%
COc1ccc(OC)c(CCNC(=O)c2cc3cccc4c3n2CCS4)c1	71%
COc1ccccc1N1CCN(c2cc(C)nc3nc(-c4ccc(Cl)cc4)nn23)CC1	78%
